# Reference: the supplement of paper PMC10646978
# ± gives the standard deviation.
# Columns and labels:
# Conditions in all cases: modulator concentration 10 µM
# [1] = tested on: RAW-Dual (murine macrophage reporter line); experiment: NF-kB reporter (SEAP) activity fold change vs agonist alone; higher = enhanced NF-kB activity
# Procedure, shortened: (§1)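 RAW-Dual murine macrophage reporter cells were plated at 50 000 per well in 384-well plates, pin-transferred compound to 10 μM final, and pre-incubated for 1 hour at 37 °C before a PRR agonist was added and the cells incubated overnight. NF-κB activity was read from supernatant SEAP with QUANTI-Blue at 620 nm absorbance, and IRF activity from Lucia luciferase with QUANTI-Luc by luminescence. Each signal was expressed as fold change by dividing by the mean agonist-only control on the same plate. Two replicate plates were averaged, with errors obtained by propagation.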
# [2] = tested on: RAW-Dual (murine macrophage reporter line); experiment: IRF reporter (Lucia luciferase) activity fold change vs agonist alone; higher = enhanced IRF activity
# Procedure, shortened: as §1
# [3] = tested on: RAW-Dual (murine macrophage reporter line); experiment: viability score (confluency relative to resting cells, overnight) (fraction); higher = more viable, active = viable (0.7 or more)
# Procedure, shortened: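 In 384-well plates, RAW-Dual macrophages received compound at a final 10 μM overnight. Two confluency masks were then made with IncuCyte software from IncuCyte images of all imaged wells. The viability score is defined as confluency relative to resting cells. Passing the cutoff required both masks to lie above 70% of resting cells.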
# [4] = agonist: CpG ODN 1826 0.5 ug/mL
Compound,"NF-kB reporter [1, 4]",NF-kB reporter ([1]; agonist: LPS 0.1 ug/mL),NF-kB reporter ([1]; agonist: MPLA […]),IRF reporter ([2]; agonist: 3'3'-cGAMP 10 ug/mL),IRF reporter ([2]; agonist: LPS 0.1 ug/mL),IRF reporter ([2]; agonist: MPLA […]),viability score [3]
CN(C)c1nc(CNC(=O)c2cnn(-c3ccccc3)n2)nc(N2CCCC2)n1,1.01 ± 0.052,1.1 ± 0.086,1.02 ± 0.11,1.05 ± 0.054,1.26 ± 0.08,1.13 ± 0.31,1.02 (active)
CC(Sc1ccc(Cl)cc1)C(=O)NCc1cccnc1 (stereo not drawn),1.07 ± 0.09,0.846 ± 0.065,1.08 ± 0.2,0.846 ± 0.031,0.905 ± 0.058,0.741 ± 0.14,0.992 (active)
C#CCCCCCCCCCCCC(=O)CC(O)COC(C)=O (stereo not drawn),0.822 ± 0.073,0.338 ± 0.034,0.808 ± 0.022,0.176 ± 0.019,0.878 ± 0.098,0.81 ± 0.15,0.849 (active)
COc1ccc(S(=O)(=O)NNc2ccc([N+](=O)[O-])cc2[N+](=O)[O-])cc1,1.21 ± 0.07,0.864 ± 0.059,0.777 ± 0.05,0.342 ± 0.025,1.22 ± 0.19,1.34 ± 0.14,0.962 (active)
CN1CCC(=C2c3ccccc3CCn3c(C=O)cnc32)CC1,0.766 ± 0.11,1.24 ± 0.12,0.971 ± 0.1,0.875 ± 0.04,1.1 ± 0.14,0.943 ± 0.29,1 (active)
N#CC1=C(NC(=S)NC(=O)c2ccccc2)c2ccccc2CC12CCCC2,0.535 ± 0.03,0.918 ± 0.07,0.717 ± 0.042,0.792 ± 0.033,1.63 ± 0.1,1.26 ± 0.2,0.982 (active)
COc1ccc(CN(CCN(C)C)c2ccccn2)cc1.O=C(O)C=CC(=O)O,0.857 ± 0.065,0.954 ± 0.051,1.01 ± 0.021,0.982 ± 0.054,0.915 ± 0.097,0.897 ± 0.07,1 (active)
CS(=O)(=O)O.Cc1ccc(N(CC2=NCCN2)c2cccc(O)c2)cc1,0.981 ± 0.19,1.03 ± 0.34,0.957 ± 0.09,0.628 ± 0.019,1.09 ± 0.28,1.04 ± 0.08,1 (active)
Cc1[nH]c2ccc(Br)cc2c(=O)c1CN1CCCCC1,0.828 ± 0.092,0.97 ± 0.054,0.899 ± 0.054,0.951 ± 0.035,1.25 ± 0.17,0.92 ± 0.091,1 (active)
CCOC(=O)C1=C(C)NC(C)=C(C(=O)OCC)C1c1ccc(OC)cc1,0.973 ± 0.088,1.05 ± 0.066,1.02 ± 0.068,1.17 ± 0.044,0.867 ± 0.081,0.987 ± 0.27,0.946 (active)
O=C(Nc1ccc(S(=O)(=O)N2CCOCC2)cc1)c1ccc(Br)s1,1.14 ± 0.13,1.02 ± 0.092,1.01 ± 0.029,0.521 ± 0.021,1.05 ± 0.065,1.12 ± 0.12,0.995 (active)
CC1=CCC(C2Nc3ccccc3-c3nnc(SCc4ccc(C)cc4)nc3O2)CC1 (stereo not drawn),1.05 ± 0.13,1 ± 0.057,0.881 ± 0.053,0.978 ± 0.053,1.5 ± 0.1,1.22 ± 0.15,1.01 (active)
COC(=O)C1=C(C)N(c2ccc(F)cc2)C(=O)C1,1 ± 0.092,0.811 ± 0.08,0.813 ± 0.071,0.516 ± 0.025,0.865 ± 0.068,0.505 ± 0.065,1.01 (active)
COc1ccc(CNC2CCCc3ccccc32)c(OC)c1C (stereo not drawn),0.166 ± 0.016,0.504 ± 0.058,1.09 ± 0.1,1.24 ± 0.04,1.21 ± 0.14,1.42 ± 0.29,0.192 (inactive)
CC(N)C12CC3CC(CC(C3)C1)C2.Cl (stereo not drawn),0.598 ± 0.14,1.07 ± 0.12,1.04 ± 0.068,0.919 ± 0.033,0.899 ± 0.1,0.966 ± 0.27,0.543 (inactive)
Cc1cc(C)n(CCC(=O)N2CCc3nc4ccc(F)cn4c(=O)c3C2)n1,1.02 ± 0.051,0.938 ± 0.098,1.01 ± 0.1,1.03 ± 0.06,1.27 ± 0.079,1.21 ± 0.12,1 (active)
Cc1ccccc1C(=O)Nc1ccc(C(=O)N2CCCC(N(C)C)c3ccccc32)cc1 (stereo not drawn),1.05 ± 0.27,1 ± 0.05,0.929 ± 0.065,0.94 ± 0.046,1.15 ± 0.18,1.17 ± 0.13,1 (active)
N#Cc1ccnc(N2C(=O)CC[C@H]2C(=O)N(c2cncc(F)c2)[C@H](C(=O)NC2CC(F)(F)C2)c2ccccc2Cl)c1,1.26 ± 0.3,1.04 ± 0.07,1.26 ± 0.08,1.09 ± 0.055,1.28 ± 0.2,1.17 ± 0.12,1 (active)
CCOc1ccccc1NC(=O)NCCc1csc(-n2nc(C)cc2C)n1,0.996 ± 0.069,1.14 ± 0.096,0.797 ± 0.12,1.12 ± 0.085,0.983 ± 0.061,0.938 ± 0.41,1.01 (active)
Nc1ccc(S(=O)(=O)NCCO)cc1,0.983 ± 0.07,1.06 ± 0.12,0.996 ± 0.068,0.973 ± 0.042,1.4 ± 0.12,1.07 ± 0.11,1 (active)
CN(C)c1cncc(OC2CCN(S(C)(=O)=O)C2)n1 (stereo not drawn),1.02 ± 0.12,1.12 ± 0.1,0.911 ± 0.04,0.836 ± 0.045,0.951 ± 0.064,0.923 ± 0.07,1.01 (active)
CC12CCC(=O)C=C1C=CC1C2CCC2(C)C1CCC21CCC(=O)O1 (stereo not drawn),0.781 ± 0.19,0.958 ± 0.084,0.93 ± 0.059,0.963 ± 0.034,1.1 ± 0.21,1.06 ± 0.12,1.01 (active)
Cc1ccc(-n2c(C)cc(C=NNC(=O)CN3CCOCC3)c2C)c(C)c1,0.928 ± 0.084,1.11 ± 0.1,1.09 ± 0.097,0.822 ± 0.024,1.09 ± 0.19,1.07 ± 0.082,1 (active)
CC(=O)C1CCC2C3CC=C4CC(O)CCC4(C)C3CCC12C (stereo not drawn),1.19 ± 0.29,1.1 ± 0.12,1.13 ± 0.074,0.887 ± 0.03,1.28 ± 0.16,1.32 ± 0.16,0.986 (active)
